About 1,200 (3.2%) of roughly 38,000 compounds showed an effect of 50% or more. The median lay at about -58%. The sample holds strong results, similar compounds and a random draw of the others, so the mix is not that of the screen.
test system: Plasmodium falciparum; test: Calibr Malaria Delayed Death Assay SOP; format: functional, organism-based; parameters: scale not given: in the data most compounds retested in dose-response had high values; settings: concentration 4.99e-06 (unit not given; other assays of the set use mol/L)

Row | Structure (SMILES) | Percent Effect [%]
1 | O=C(NCc1cc2n(n1)CCCNC2)C1(c2ccccc2)CCCCC1 | 72.51
2 | COc1ccc(C)cc1NC(=O)Nc1cnc(N2CCOCC2)nc1 | 6.993
3 | CN(C)CC1(O)CCN(S(=O)(=O)c2ccc(Cl)cc2)C1 (centres undefined) | 40.17
4 | COc1ccc(CCC(=O)N2CCCC(n3cncn3)C2)cc1 (centres undefined) | -80.83
5 | O=C(Cc1n[nH]c(-c2cncc(Br)c2)n1)NCc1cccnc1 | -11.15
6 | CSCc1ccc(C(=O)N2CCN(CC(C)O)CC2)cc1 (centres undefined) | -108.1
7 | C[C@]1(O)CCN(Cc2c[nH]cn2)C[C@@H]1Oc1cccc(F)c1 | -164.2
8 | Cc1ccc(S(=O)(=O)N2CCCCC(N3CCN(C)CC3)C2)cc1F (centres undefined) | 37.26
9 | CC1N(c2cnn(C)c2)C(=O)COC12CCN(CC1CC1)CC2.O=C(O)C(F)(F)F (centres undefined) | -75.35
10 | COc1cc(C)ccc1OCCC(=O)N1CCC(N2CC=CC2)C1 (centres undefined) | -87.08
11 | CC(C)NC(=O)CNC(C)c1c(F)cccc1Cl (centres undefined) | -63.71
12 | COc1ccccc1-c1ncc(CN2CCCC[C@H](N(C)C)C2)s1 | 69.91
13 | CN1CCn2c(-c3cccc(F)c3)cnc2C12CCN(CC1CC1)CC2.O=C(O)C(F)(F)F.O=C(O)C(F)(F)F.O=C(O)C(F)(F)F | 75.26
14 | CC(C)CNC(=O)CN(Cc1ccc(F)cc1)S(C)(=O)=O | -57.65
15 | CC(C)NC(=O)N1CC[C@@H]2CN(S(C)(=O)=O)CCO[C@@H]2C1 | -58.18
16 | Cc1nc(NC(=O)C(C)n2ncc(Br)c2C)sc1C (centres undefined) | -53.19
17 | Cc1ccc(C(CNCc2ccc(C#N)cc2)N2CCOCC2)s1 (centres undefined) | 50.98
18 | Cc1cc(C)c2nc(C)cc(C(=O)NC(C)c3nnn[nH]3)c2c1 (centres undefined) | -3.579
19 | CC(C)CNC(=O)c1cccc(Oc2ccc3nncn3n2)c1 | -53.64
20 | Cc1ccoc1C(=O)N1CCCC(CNS(C)(=O)=O)C1 (centres undefined) | -23.43
21 | O=C(C1CC1)N1CCC(C(=O)N2CCC(c3ccc(F)cc3)C2)CC1 (centres undefined) | -98.79
22 | CN1CCCCC1C(=O)N1CCN(c2ccccc2C#N)CC1 (centres undefined) | 8.936
23 | Cc1cc(C2CCCN(CC(=O)Nc3nc4c(s3)CCC4)C2)n[nH]1 (centres undefined) | 86.8
24 | Cc1cc(C(=O)N2CCn3cc(CN(C)C)nc3C2)no1 | -39.89

Row | Structure (SMILES) | Percent Effect [%]
25 | CNc1ncc(CN(C)c2nc(C3CCCC3)nc3c2cnn3C)cn1 | -13.34
26 | CNC(=O)c1cnc2c(C)csc2c1 | -145.8
27 | CCn1ccnc1C1CCN(Cc2c(F)cccc2F)CC1 | -140
28 | COc1ccccc1COCC(O)CN(C)Cc1cccc(Cl)c1 (centres undefined) | -103.6
29 | CN(Cc1ccccc1)c1ncccc1CNC(=O)c1ccnn1C | -17.51
30 | CC(C)NC(=O)[C@H](C)NC(=O)N1CCN(c2ccc(Cl)cc2)CC1 | -40.36
31 | COCC1CC2(CCN(Cc3ccc(C)o3)CC2)CN1C(C)C.O=C(O)C(F)(F)F.O=C(O)C(F)(F)F (centres undefined) | 34.42
32 | O=C1CCCCCN1Cc1cccc(OC(F)F)c1 | -103.2
33 | CCCN1CCC(CNC(=O)C2(c3cccc(C)c3)CC2)C1 (centres undefined) | -64.24
34 | OCC1(O)CCCN(Cc2ccccc2OCCc2ccccc2)CC1 (centres undefined) | 64.9
35 | CN1CCN(c2ccccc2CNC(=O)CSC(F)(F)F)CC1 | 67.15
36 | COc1cc(Cl)ccc1C(=O)N1CCCC(c2cc(C)[nH]n2)C1 (centres undefined) | -107.6
37 | CN(Cc1ccsc1)c1nc(-c2ccccn2)nc2c1CCNCC2 | 79.12
38 | CSc1ccc2c(C)cc(N[C@@H](C)CO)nc2c1 | 13.21
39 | CC(C)c1cc(Br)ccc1NC(=O)NC(C)(CO)CO | -72.51
40 | Cc1cc(C)c(CNC(=O)NCC2Cc3ccccc3O2)c(=O)[nH]1 (centres undefined) | -144.1
41 | CCc1nnc2n1CCN(Cc1nc3c(F)cccc3[nH]1)C2 | -34.12
42 | CC(=O)NCCNC(=O)C(c1ccccc1C)N(C)C (centres undefined) | -142.6
43 | COCC(=O)N1CCC2(COCc3cnc(NCc4ccco4)nc32)C1 (centres undefined) | -70.56
44 | Cc1noc(C)c1CN1C[C@@H]2C[C@@H](C)O[C@@H]2C1.O=C(O)C(F)(F)F | -81.78
45 | Cc1noc(C)c1C(=O)NCc1cc[nH]n1 | -1.688
46 | c1cncc(NCCNC2CCSCC2)c1 | -16.36
47 | OCCN1CCN(CC(O)c2ccc(OC(F)(F)F)cc2)CC1 (centres undefined) | -7.34
48 | CNC(=O)Cc1cc2nccc(-c3c(OC)cccc3OC)n2n1 | -192.8

Row | Structure (SMILES) | Percent Effect [%]
49 | COc1cc(C2CC(=O)Nc3c2c(=O)[nH]n3C2CCCCC2)ccc1O (centres undefined) | -62.17
50 | CC(=O)N1CCC2(CCN(Cc3cccc(F)c3)CC2)CC1.O=C(O)C(F)(F)F | -62.85
51 | CC(C)C(=O)N1CCCC2(CCCN2CC2CCCC2)C1.O=C(O)C(F)(F)F (centres undefined) | 59.96
52 | CCn1c(C2CCN(C(=O)c3cc(CC(C)C)no3)CC2)nn(C)c1=O | -42.91
53 | Cc1nc(C2CCN(C)CC2)cc(N2CCOc3ccc(Cl)cc3C2)n1 | 69.39
54 | Cc1noc(C)c1CN1CC2(CCN(Cc3c[nH]cn3)CC2)CC1=O | -101.4
55 | CNC(=O)C1(CCCc2ccncc2)CCN1.O=C(O)C(F)(F)F (centres undefined) | -123.5
56 | NCC(=O)N1CCC(c2cncc(Oc3cccnc3)n2)CC1 | -100.1
57 | CCN(CC)CCNC(=O)c1ccc(-n2ccc3ccccc32)s1 | 90.12
58 | CCn1cc(CN2CCCC(COc3ccc(F)cc3)C2)cn1 (centres undefined) | 75.3
59 | CC(=O)N1CCC(NC(=O)c2cc(Cl)ccc2O)CC1 | -71.2
60 | O=C(NCCc1ccncc1)c1cccnc1OCC(F)(F)F | -160.3
61 | CN(C)C(=O)CC1CC2(CCN(Cc3cccs3)CC2)c2ccccc21.O=C(O)C(F)(F)F (centres undefined) | 22.44
62 | CC(=O)N1CCc2c(nc(N(C)C)nc2NCCCn2ccnc2C)C1 | -154.1
63 | CC(C)NC(=O)CSc1nc2c(cnn2CCO)c(=O)[nH]1 | -19.17
64 | CS(=O)(=O)N1CC[C@H](c2nc3ccc(C(F)(F)F)cc3[nH]2)C1 | -89.81
65 | CN(C)c1cc(C(=O)NCC2(c3ccc(F)cc3)CC2)ccn1 | -97.96
66 | O=C(NC1CCNC1)C1(N2CCCCC2)Cc2ccccc2C1 (centres undefined) | 33.42
67 | CC(=O)NCCOc1cccc(Br)c1 | -82.47
68 | COCC(=O)N1CCc2ccccc2C12CCNCC2.Cl | -57.82
69 | CC(C)CC(CO)NS(=O)(=O)Cc1ccon1 (centres undefined) | -57.79
70 | CC(C)C(NC(=O)NCCNc1ccccn1)c1cccs1 (centres undefined) | 11.18
71 | Cc1c(C)n(Cc2ccncc2)c2nc3c(c(N)c12)CCCCCC3 | 27.24
72 | Cn1cc(C(=O)N2CCCC(CN3CCCC3=O)C2)cn1 (centres undefined) | -14.99

Row | Structure (SMILES) | Percent Effect [%]
73 | O=C(NCCCn1ccnc1)c1cccnc1OCC(F)(F)F | -158.9
74 | O=C(Cn1nc(C(F)(F)F)c(Br)c1C1CC1)N1CCOCC1 | -21.49
75 | Cc1ccnc(NC(=O)c2[nH]nc(C(C)C)c2Br)c1 | 72.66
76 | CCc1c(C)nc2ccccc2c1N1CCC(NC(C)=O)CC1 | 21.66
77 | CCC(=O)N1CCc2onc(CNS(C)(=O)=O)c2C1 | -110.9
78 | C[C@@H]1CN(C(=O)C2CCS(=O)(=O)CC2)CC[C@@]1(O)C1CCOCC1 | 70.51
79 | CC(C)c1ccc(NC(=O)c2ncc(C(N)=O)cc2Cl)cc1 | -172.5
80 | Cc1noc(C)c1CN1C[C@H]2CN(Cc3cccc(F)c3)C[C@H]2C1.O=C(O)C(F)(F)F.O=C(O)C(F)(F)F | 53.22
81 | Cc1csc(CNCC(C)c2nc3ccccc3o2)n1 (centres undefined) | -35.1
82 | O=C(NCc1cccnc1N1CCCC(O)C1)c1ccsc1 (centres undefined) | -31.1
83 | CN1CCc2cc(C(CNS(=O)(=O)c3cccs3)N3CCCC3)ccc21 (centres undefined) | 13.73
84 | CCc1cccc2cc(CNCCCN3CCOCC3)c(=O)[nH]c12 | -14.92
85 | Cn1cc(N2CC3(CCN(Cc4ccccc4)CC3)OCC2=O)cn1.O=C(O)C(F)(F)F | -75.76
86 | Cl.N#Cc1ccc(CNCC2(c3ccccc3)CCOCC2)cc1 | 82.55
87 | O=C1CN(S(=O)(=O)CC(F)(F)F)CC(O)CN1CCCc1ccccc1 (centres undefined) | -64.11
88 | CN(Cc1ccco1)[C@@H]1CN(Cc2ccccn2)C[C@@H]2CCCO[C@@H]21.O=C(O)C(F)(F)F.O=C(O)C(F)(F)F.O=C(O)C(F)(F)F | 29.58
89 | Cc1nc(O)cc(C2CCCN(Cc3c(Cl)cncc3Cl)C2)n1 (centres undefined) | -29.03
90 | CN(Cc1noc(C2CC2)n1)C1CCN(CCc2cccs2)C1 (centres undefined) | -58.32
91 | Cc1ccc(N2CCC3(CCN(Cc4nccs4)CC3)CC2)nn1 | -7.428
92 | CN(C)CC1COCCN1C(=O)C1(c2cccs2)CCCC1.O=CO (centres undefined) | 30.77
93 | CC(NC1CCN(CCS(C)(=O)=O)CC1)c1ccc(Cl)cc1 (centres undefined) | 56.47
94 | Cc1nc(CCC(=O)NCC(N)=O)cc(C2CCNCC2)n1 | -86.52
